From PubChem BioAssay AID1159580 (chemical genetic matrix, 2015)
Out of some 5,500 compounds screened, about 2,000 (36%) were called active. Inconclusive results (about 18%) are left out. No stated cut-off is given here; in the data, active means normalized growth mostly below about 0.91 (no sharp cut-off); inconclusive means no clear call, values can overlap the other calls; inactive means mostly above about 0.92. This is one part of the list.

Experiment: chemical genetic growth profiling, strain panel (AID 1159580);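 further: tested at 20 µM; growth read once vehicle control cultures reached saturation at 30 °C; 1 = growth at the plate median or of vehicle wells; lower values mean less growth of the strain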
Conditions: growth OD

Measured: normalized growth

CN[C@@H]1C(OC2[C@H](O[C@H]3[C@H](O)[C@@H](O)[C@H](N=C(N)N)[C@@H](O)[C@@H]3N=C(N)N)OC(C)[C@]2(O)CO)OC(CO)C(O)C1O (stereo partly drawn)
inactive: S. cerevisiae deletion strains, locus YKL009W, strain mrt4, hits give low values 0.975 | S. cerevisiae deletion strains, locus YKL068W, hits give low values 0.991 | S. cerevisiae deletion strains, locus YKL085W, strain MDH1 (second series), hits give low values 1.01 | S. cerevisiae deletion strains, locus YKL085W, strain MDH1, hits give low values 1.01 | S. cerevisiae deletion strains, locus YKL160W, strain elf1, hits give low values 1 | S. cerevisiae deletion strains, locus YKL190W, strain CNB1, hits give low values 0.998 | S. cerevisiae deletion strains, locus YKR001C, strain vps1, hits give low values 0.981 | S. cerevisiae deletion strains, locus YKR026C, strain gcn3, hits give low values 0.992 | S. cerevisiae deletion strains, locus YKR091W, strain srl3, hits give low values 0.998 | S. cerevisiae deletion strains, locus YLL001W, strain dnm1, hits give low values 0.995 | S. cerevisiae deletion strains, locus YLL026W, hits give low values 0.998 | S. cerevisiae deletion strains, locus YLL041C, strain sdh2, hits give low values 1.01 | S. cerevisiae deletion strains, locus YLR027C, strain aat2, hits give low values 1 | S. cerevisiae deletion strains, locus YLR039C, strain RIC1, hits give low values 1.01 | S. cerevisiae deletion strains, locus YLR058C, strain SHM2, hits give low values 0.985 | S. cerevisiae deletion strains, locus YLR102C, strain apc9, hits give low values 0.976 | S. cerevisiae deletion strains, locus YLR113W, strain HOG1, hits give low values 1.06 | S. cerevisiae deletion strains, locus YLR221C, strain rsa3, hits give low values 1.02 | S. cerevisiae deletion strains, locus YLR258W, strain gsy2, hits give low values 1.01 | S. cerevisiae deletion strains, locus YLR262C, strain YPT6 (second series), hits give low values 1 | S. cerevisiae deletion strains, locus YLR262C, strain YPT6, hits give low values 1.01 | S. cerevisiae deletion strains, locus YLR268W, strain sec22, hits give low values 0.985 | S. cerevisiae deletion strains, locus YLR320W, strain mms22, hits give low values 1.03 | S. cerevisiae deletion strains, locus YLR330W, strain CHS5, hits give low values 0.991 | S. cerevisiae deletion strains, locus YLR342W, strain FKS1 (second series), hits give low values 1.04 | S. cerevisiae deletion strains, locus YLR342W, strain FKS1, hits give low values 1 | S. cerevisiae deletion strains, locus YLR357W, strain rsc2, hits give low values 0.962 | S. cerevisiae deletion strains, locus YLR370C, strain arc18, hits give low values 1.01 | S. cerevisiae deletion strains, locus YLR371W, strain rom2, hits give low values 0.973 | S. cerevisiae deletion strains, locus YLR384C, strain iki3, hits give low values 0.997 | S. cerevisiae deletion strains, locus YLR418C, strain cdc73, hits give low values 0.954 | S. cerevisiae deletion strains, locus YML016C, strain PPZ1, hits give low values 0.993 | S. cerevisiae deletion strains, locus YML032C, strain rad52, hits give low values 0.988 | S. cerevisiae deletion strains, locus YML120C, strain ndi1, hits give low values 0.99 | S. cerevisiae deletion strains, locus YML124C, strain tub3, hits give low values 0.972 | S. cerevisiae deletion strains, locus YMR058W, strain fet3, hits give low values 1.01 | S. cerevisiae deletion strains, locus YMR078C, strain ctf18, hits give low values 0.959 | S. cerevisiae deletion strains, locus YMR125W, strain sto1, hits give low values 0.997 | S. cerevisiae deletion strains, locus YMR129W, hits give low values 1 | S. cerevisiae deletion strains, locus YMR205C, strain PFK2, hits give low values 0.995 | S. cerevisiae deletion strains, locus YMR223W, strain ubp8, hits give low values 0.961 | S. cerevisiae deletion strains, locus YMR231W, strain pep5, hits give low values 1.01 | S. cerevisiae deletion strains, locus YMR263W, strain SAP30, hits give low values 0.979 | S. cerevisiae deletion strains, locus YMR307W, strain GAS1, hits give low values 1.1 | S. cerevisiae deletion strains, locus YNL067W, strain RPL9B, hits give low values 0.976 | S. cerevisiae deletion strains, locus YNL071W, strain lat1, hits give low values 1.01 | S. cerevisiae deletion strains, locus YNL183C, strain NPR1, hits give low values 0.99 | S. cerevisiae deletion strains, locus YNL209W, strain ssb2, hits give low values 0.996 | S. cerevisiae deletion strains, locus YNL233W, strain BNI4, hits give low values 0.976 | S. cerevisiae deletion strains, locus YNL248C, strain rpa49, hits give low values 1.02 | S. cerevisiae deletion strains, locus YNL250W, strain rad50, hits give low values 0.975 | S. cerevisiae deletion strains, locus YNL271C, strain bni1, hits give low values 0.975 | S. cerevisiae deletion strains, locus YNL298W, strain CLA4, hits give low values 0.977 | S. cerevisiae deletion strains, locus YNL307C, strain MCK1, hits give low values 0.976 | S. cerevisiae deletion strains, locus YNL322C, strain KRE1 (second series), hits give low values 0.993 | S. cerevisiae deletion strains, locus YNL322C, strain KRE1, hits give low values 0.998 | S. cerevisiae deletion strains, locus YNR049C, strain mso1, hits give low values 1 | S. cerevisiae deletion strains, locus YNR052C, strain pop2, hits give low values 0.972 | S. cerevisiae deletion strains, locus YOL012C, strain htz1 1 | S. cerevisiae deletion strains, locus YOL147C, strain pex11, hits give low values 0.982 | S. cerevisiae deletion strains, locus YOR001W, strain rrp6, hits give low values 1 | S. cerevisiae deletion strains, locus YOR061W, strain CKA2, hits give low values 0.991 | S. cerevisiae deletion strains, locus YOR069W, strain VPS5, hits give low values 0.993 | S. cerevisiae deletion strains, locus YOR070C, strain gyp1, hits give low values 1.01 | S. cerevisiae deletion strains, locus YOR080W, strain dia2, hits give low values 0.996 | S. cerevisiae deletion strains, locus YOR083W, strain WHI5, hits give low values 0.998 | S. cerevisiae deletion strains, locus YOR106W, strain vam3, hits give low values 1.05 | S. cerevisiae deletion strains, locus YOR136W, strain idh2, hits give low values 0.976 | S. cerevisiae deletion strains, locus YOR144C, strain elg1, hits give low values 0.984 | S. cerevisiae deletion strains, locus YOR184W, strain ser1, hits give low values 0.978 | S. cerevisiae deletion strains, locus YOR231W, strain MKK1, hits give low values 1.04 | S. cerevisiae deletion strains, locus YOR265W, strain rbl2, hits give low values 0.998 | S. cerevisiae deletion strains, locus YOR270C, strain vph1, hits give low values 1.07 | S. cerevisiae deletion strains, locus YOR290C, strain snf2, hits give low values 1.02 | S. cerevisiae deletion strains, locus YOR316C, strain cot1, hits give low values 0.976 | S. cerevisiae deletion strains, locus YPL051W, strain arl3, hits give low values 1.01 | S. cerevisiae deletion strains, locus YPL055C, strain LGE1, hits give low values 1.01 | S. cerevisiae deletion strains, locus YPL078C, strain atp4, hits give low values 1 | S. cerevisiae deletion strains, locus YPL106C, strain sse1, hits give low values 1.02 | S. cerevisiae deletion strains, locus YPL240C, strain hsp82, hits give low values 0.993 | S. cerevisiae deletion strains, locus YPL241C, strain CIN2, hits give low values 0.998 | S. cerevisiae deletion strains, locus YPL256C, strain CLN2, hits give low values 1.06 | S. cerevisiae deletion strains, locus YPR119W, strain clb2, hits give low values 0.971 | S. cerevisiae deletion strains, locus YPR141C, strain kar3, hits give low values 0.972 | S. cerevisiae deletion strains, locus YPR163C, strain tif3, hits give low values 0.971 | S. cerevisiae deletion strains, locus YPR167C, strain met16, hits give low values 0.97 | S. cerevisiae deletion strains, strain wtn01, hits give low values 0.975 | S. cerevisiae strains, strain wild type, hits give low values 0.999
